{"source": "PubChem BioAssay (EPA / NIEHS)", "note": "The source made the active and inactive calls. The calls were made as follows: active = hit-call score of the fitted dose curve at least 0.9, where 1 is the maximum; inactive = score below 0.9.", "data": [{"read-out": "CYP2C9 (gene 1559)", "assay": "LTEA_HepaRG_CYP2C9: Life Technologies and Expression Analysis (LTEA) Assay for CYP2C9 using HepaRG (AID 2283484)", "settings": "mRNA level, 48 h; actives raise or lower the signal", "description": "LTEA_HepaRG is a cell based, multiplexed-readout assay that uses HepaRG, a human liver cell line, with measurements taken at 48 hours after chemical dosing on a 96-well plate.LTEA_HepaRG_CYP2C9 is one of 102 assay component(s) measured in the LTEA HepaRG cell culture assay. It is a marker of NR mediated metabolism.Data from the assay component LTEA_HepaRG_CYP2C9 was analyzed into 1 endpoint. This assay endpoint, LTEA_HepaRG_CYP2C9, was analyzed with bidirectional fitting relative to DMSO as the negative control and baseline of activity. Using a type of inducible reporter, measures of mRNA induction for gain or loss-of-signal activity can be used to understand regulation of transcription factor activity. To generalize the intended target to other relatable targets, this assay endpoint is annotated to the cyp intended target family, where the subfamily is xenobiotic metabolism.\nA total of 1060 chemcials from the ToxCast library were tested in eight-point concentration-response experiments. Cell culture and cytotoxicity assays were conducted at Thermo Fisher Scientific's Custom Services facility (Madison, WI). A single lot of human HepaRG cells (Thermo Fisher Scientific, Frederick, MD) was used for the cell culture experiments. 96-well format collagen type I coated plates of human HepaRG cells were prepared using established methods. Briefly, cryopreserved HepaRG cells were thawed, plated at a density of approximately 100,000 cells/well in HepaRG Thaw, Plate, and General Purpose media (HPRG770, Thermo Fisher Scientific), and incubated for 48 hours. 0.5% DMSO was selected as vehicle control to balance the requisite need of DMSO in HepaRG cultures to maintain differentiation (for example, baseline metabolism, proportions of hepatocytes vs. cholangiocytes), while enabling further hepatic receptor pathway activation (for example, PXR and CAR) in response to chemical exposure. 48 hours after plating, the culture medium was replaced with HepaRG Serum-Free Incudtion Media. Cells were exposed to each test chemical in duplicate and maintained in CO2 incubators for another 48 hours. Chemical plates were thawed to room temperature and 200x concentrations of treatment groups were prepared. 8-point conentration-reponse curves were made with the highest exposure at 100 uM, followed by half-log dilutions, all in 0.5% DMSO. Each test plate contained variouse controls, induction positive controls (1mM phenobarbital), cytotoxicity positive controls ([…] aflatoxin B1), vehicle controls (0.5% DMSO), and total lysis controls (0.5% DMSO). Cell morphology images were taken using an Essen IncuCyte FLR automated microscope, with six 96-well plates imaged in about 24 minutes. Images were captured and exported and JPEG files. Spent culture media was transfered to black-well plates for the LDH assay, and remaining media was sorted at -80 C for later use. Cells were treated with RLT buffer and frozen until shipped for gene expression analysis. Total RNA was isolated from the cell suspension in 75 uL of Buffer RLT (Qiagen, Germantown, MD 20874) by Quintiles/Expression Analysis (Durham, NC) using a custom isolation procedure. Total RNA from each plate well was transferred to a preamplification plate. Fluidigm's 96.96 Dynamic ArrayTM (Fluidigm, Amsterdam, the Netherlands) technology was used for gene expression analyses by quantitative reverse transcription polymerase chain reaction (qRT-PCR, performed by Quintiles/Expression Analysis, Durham, NC)89. Standard TaqManTM Assays (Applied Biosystems/ThermoFisher Scientific, Foster City, CA) were used to assess the expression of 93 genes selected based on their selectivity and sensitivity to important hepatic receptors known to be modulated by environmental chemicals; importance in human hepatocyte functionality; and hepatotoxicity. […]", "values": [{"compound": "CNCc1cc(F)ccc1Oc1ccc(Cl)c(Cl)c1", "AC50": "92.6 µM (active)"}, {"compound": "CCCCCCC(=O)OCC", "outcome": "inactive"}, {"compound": "C1CCC(SSC2CCCCC2)CC1", "outcome": "inactive"}, {"compound": "CN[C@H]1CC[C@@H](c2ccc(Cl)c(Cl)c2)c2ccc(S(N)(=O)=O)cc21", "AC50": "34.1 µM (active)"}, {"compound": "CC=Cc1ccc(O)c(OC)c1", "outcome": "inactive"}, {"compound": "Cc1cccc(Nc2cc(Cl)nc(SCC(=O)O)n2)c1C", "outcome": "inactive"}, {"compound": "Nc1ccc2c(c1)C(=O)c1ccccc1C2=O", "AC50": "1.04 µM (active)"}, {"compound": "CCCCCCCCCCCCCCCCCC(=O)O", "outcome": "inactive"}, {"compound": "Oc1ccc2c(c1)OC[C@@H](N1CCC(O)(c3ccc(F)cc3)CC1)[C@H]2O", "outcome": "inactive"}, {"compound": "FC(F)(F)C(F)(F)C(F)(F)C(F)(F)C(F)(F)C(F)(F)CCI", "outcome": "inactive"}, {"compound": "CN1CCN(Cc2cc(-c3ccc4[nH]c(=O)oc4c3)co2)[C@@H](c2ccc(F)cc2)C1", "AC50": "88 µM (active)"}, {"compound": "CC(=O)C(C)=CC1C(C)=CCCC1(C)C", "note": "(stereo not given)", "outcome": "inactive"}, {"compound": "CCCCCCCCCCCCCCCC", "outcome": "inactive"}, {"compound": "O=[N+]([O-])C(CO)(CO)CO", "outcome": "inactive"}, {"compound": "CCOc1ccc2c(c1)C(C)=CC(C)(C)N2", "outcome": "inactive"}, {"compound": "c1cc(-c2ccncc2)ccn1", "outcome": "inactive"}, {"compound": "COCCOCCOC", "outcome": "inactive"}, {"compound": "CCOC(=O)CCC(=O)OCC", "outcome": "inactive"}, {"compound": "CCCCCCOCCO", "outcome": "inactive"}, {"compound": "CCCc1cc(=O)[nH]c(=S)[nH]1", "outcome": "inactive"}, {"compound": "COC(=O)c1ccc(O)cc1", "outcome": "inactive"}, {"compound": "COc1ccc(S(=O)(=O)N2C(=O)[C@@](c3ccccc3OC)(N3C[C@H](O)C[C@H]3C(=O)N(C)C)c3cc(Cl)ccc32)c(OC)c1", "AC50": "20.5 µM (active)"}, {"compound": "CC(CO)OC(C)CO", "note": "(stereo not given) (tested in a mixture with another compound)", "outcome": "inactive"}, {"compound": "Oc1ccc2ccccc2c1N=Nc1ccccc1", "AC50": "9.92 µM (active)"}, {"compound": "Cc1ccc2ncccc2c1", "outcome": "inactive"}, {"compound": "COc1ccc2c(c1)c(CC(=O)O)c(C)n2C(=O)c1ccc(Cl)cc1", "outcome": "inactive"}, {"compound": "NCCO", "outcome": "inactive"}, {"compound": "Cc1c(C(=O)O)c(O)cc2c1C(=O)c1c(O)c([C@@H]3O[C@H](CO)[C@@H](O)[C@H](O)[C@H]3O)c(O)c(O)c1C2=O", "outcome": "inactive"}, {"compound": "C=CCc1ccc(O)c(OC)c1", "outcome": "inactive"}, {"compound": "O=C(N[C@@H](Cc1ccccc1)[C@@H](O)C(=O)N1C[C@@H](O)[C@@H](O)C1)c1cc2cc(Cl)ccc2[nH]1", "AC50": "12.5 µM (active)"}, {"compound": "CC(=O)Oc1ccccc1C(=O)O", "outcome": "inactive"}, {"compound": "CC1=C(/C=C/C(C)=C/C=C/C(C)=C/CO)C(C)(C)CCC1", "outcome": "inactive"}, {"compound": "COc1cc(C=O)ccc1O", "outcome": "inactive"}, {"compound": "Cc1cc(NC(=O)C(=O)O)cc(C)c1Oc1ccc(O)c2c1CCC2", "outcome": "inactive"}, {"compound": "Cc1cc(=O)[nH]c(=S)[nH]1", "outcome": "inactive"}, {"compound": "Cc1ccccc1Cl", "outcome": "inactive"}, {"compound": "CCNc1cccc(C)c1", "outcome": "inactive"}, {"compound": "NC(=O)Cn1c(=O)cc(CCN2CCN(c3nccc4sccc34)CC2)c2ccc(F)cc21", "AC50": "78 µM (active)"}, {"compound": "COCCOC[C@H](CC1(C(=O)NC2CCC(C(=O)O)CC2)CCCC1)C(=O)Oc1ccc2c(c1)CCC2", "note": "(stereo not given in full)", "outcome": "inactive"}, {"compound": "OC[C@@H](O)[C@@H](O)[C@H](O)[C@H](O)CO", "outcome": "inactive"}]}]}
